# Experimental data: PubChem BioAssay AID1159580 (chemical genetic matrix, 2015)
# “And” between values parts separate entries of the source, which are not always exact repeats. Equal entries are not always repeated. Screen size: about 5,500 compounds; about 2,000 (36%) were called active. Inconclusive results (about 18%) are left out. Rule as the data show it: active = normalized growth mostly below about 0.91 (no sharp cut-off); inconclusive = no clear call, values can overlap the other calls; inactive = mostly above about 0.92. The list shows a part of the results. A structure can be active in one record and inactive in another.
# Experiment: chemical genetic growth profiling, strain panel (AID 1159580);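 also: tested at 20 µM; growth read once vehicle control cultures reached saturation at 30 °C; 1 = growth at the plate median or of vehicle wells; lower values mean less growth of the strain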
# Settings: S. cerevisiae deletion strains, growth OD
smiles,measurement,setting,value
Cc1ccc(Cl)c(Nc2ccccc2C(=O)O)c1Cl,normalized growth,"locus YAL013W, strain DEP1, stronger effect = lower value",0.938 (inactive)
same,normalized growth,"locus YAL021C, strain ccr4, stronger effect = lower value",0.917 (inactive)
same,normalized growth,"locus YAL026C, strain drs2, stronger effect = lower value",0.787 (active)
same,normalized growth,"locus YAL030W, strain snc1, stronger effect = lower value",0.876 (active)
same,normalized growth,"locus YAL040C, strain CLN3, stronger effect = lower value",0.916 (inactive)
same,normalized growth,"locus YBL061C, strain skt5, stronger effect = lower value",0.884 (active)
same,normalized growth,"locus YBR009C, strain hhf1, stronger effect = lower value",0.856 (active)
same,normalized growth,"locus YBR021W, strain FUR4, stronger effect = lower value",0.954 (inactive)
same,normalized growth,"locus YBR023C, strain chs3, stronger effect = lower value",0.852 (active)
same,normalized growth,"locus YBR171W, strain sec66, stronger effect = lower value",0.817 (active)
same,normalized growth,"locus YBR229C, strain ROT2, stronger effect = lower value",0.884 (active)
same,normalized growth,"locus YBR231C, strain swc5, stronger effect = lower value",0.885 (active)
same,normalized growth,"locus YBR279W, strain paf1, stronger effect = lower value",0.867 (active)
same,normalized growth,"locus YCL011C, strain gbp2, stronger effect = lower value",0.852 (active)
same,normalized growth,"locus YCL016C, strain dcc1, stronger effect = lower value",0.818 (active)
same,normalized growth,"locus YCL029C, strain bik1, stronger effect = lower value",0.887 (active)
same,normalized growth,"locus YCL061C, strain MRC1 (second series), stronger effect = lower value",0.965 (inactive)
same,normalized growth,"locus YCL061C, strain MRC1, stronger effect = lower value",0.891 (active)
same,normalized growth,"locus YCL069W, strain vba3, stronger effect = lower value",0.866 (active)
same,normalized growth,"locus YCR088W, strain abp1, stronger effect = lower value",0.876 (active)
same,normalized growth,"locus YDL005C, strain med2, stronger effect = lower value",0.895 (active)
same,normalized growth,"locus YDL035C, strain GPR1, stronger effect = lower value",0.939 (inactive)
same,normalized growth,"locus YDL040C, strain nat1, stronger effect = lower value",0.894 (active)
same,normalized growth,"locus YDL074C, strain BRE1, stronger effect = lower value",0.799 (inactive)
same,normalized growth,"locus YDL101C, strain DUN1, stronger effect = lower value",0.957 (inactive)
same,normalized growth,"locus YDL185W, strain tfp1, stronger effect = lower value",0.953 (inactive)
same,normalized growth,"locus YDL192W, strain arf1, stronger effect = lower value",0.824 (active)
same,normalized growth,"locus YDR001C, strain nth1, stronger effect = lower value",0.871 (active)
same,normalized growth,"locus YDR069C, strain doa4, stronger effect = lower value",0.928 (inactive)
same,normalized growth,"locus YDR101C, strain arx1, stronger effect = lower value",0.906 (active)
same,normalized growth,"locus YDR137W, strain rgp1, stronger effect = lower value",0.455 (active)
same,normalized growth,"locus YDR150W, strain NUM1, stronger effect = lower value",0.879 (active) and 0.942 (inactive)
same,normalized growth,"locus YDR159W, strain sac3, stronger effect = lower value",0.766 (active)
same,normalized growth,"locus YDR162C, strain NBP2, stronger effect = lower value",0.794 (active)
same,normalized growth,"locus YDR195W, strain ref2",1.11 (inactive)
same,normalized growth,"locus YDR297W, strain sur2, stronger effect = lower value",0.908 (active)
same,normalized growth,"locus YDR318W, strain mcm21, stronger effect = lower value",0.83 (active)
same,normalized growth,"locus YDR334W, strain swr1, stronger effect = lower value",0.879 (active)
same,normalized growth,"locus YDR335W, strain msn5, stronger effect = lower value",0.896 (active)
same,normalized growth,"locus YDR363W, strain ESC2, stronger effect = lower value",0.985 (inactive)
same,normalized growth,"locus YDR388W, stronger effect = lower value",0.87 (active)
same,normalized growth,"locus YDR392W, strain spt3, stronger effect = lower value",0.188 (active)
same,normalized growth,"locus YDR502C, strain sam2, stronger effect = lower value",0.835 (active)
same,normalized growth,"locus YEL003W, strain gim4, stronger effect = lower value",0.904 (active)
same,normalized growth,"locus YEL037C, strain rad23, stronger effect = lower value",0.901 (active)
same,normalized growth,"locus YEL061C, strain CIN8 (second series), stronger effect = lower value",0.885 (active)
same,normalized growth,"locus YEL061C, strain CIN8, stronger effect = lower value",0.888 (active)
same,normalized growth,"locus YER002W, strain NOP16, stronger effect = lower value",0.926 (inactive)
same,normalized growth,"locus YER015W, strain faa2, stronger effect = lower value",0.926 (active)
same,normalized growth,"locus YER016W, strain bim1, stronger effect = lower value",0.91 (active)
same,normalized growth,"locus YER110C, stronger effect = lower value",0.866 (active)
same,normalized growth,"locus YER111C, strain swi4, stronger effect = lower value",0.876 (active)
same,normalized growth,"locus YER155C, strain BEM2 (second series), stronger effect = lower value",0.644 (active)
same,normalized growth,"locus YER155C, strain BEM2, stronger effect = lower value",0.839 (active)
same,normalized growth,"locus YER167W, strain BCK2, stronger effect = lower value",0.905 (inactive)
same,normalized growth,"locus YFR010W, strain ubp6, stronger effect = lower value",0.931 (inactive)
same,normalized growth,"locus YGL078C, strain dbp3, stronger effect = lower value",0.969 (inactive)
same,normalized growth,"locus YGL086W, strain mad1, stronger effect = lower value",0.905 (active)
same,normalized growth,"locus YGL167C, strain pmr1, stronger effect = lower value",0.829 (active)
same,normalized growth,"locus YGL173C, strain kem1, stronger effect = lower value",0.85 (active)
same,normalized growth,"locus YGL227W, strain vid30, stronger effect = lower value",0.906 (active)
same,normalized growth,"locus YGL240W, strain doc1, stronger effect = lower value",0.91 (inactive)
same,normalized growth,"locus YGL248W, strain PDE1, stronger effect = lower value",0.899 (inactive)
same,normalized growth,"locus YGL253W, strain hxk2, stronger effect = lower value",0.81 (active)
same,normalized growth,"locus YGR078C, strain PAC10, stronger effect = lower value",0.926 (inactive)
same,normalized growth,"locus YGR135W, strain pre9, stronger effect = lower value",0.795 (active)
same,normalized growth,"locus YGR229C, strain SMI1, stronger effect = lower value",0.841 (inactive)
same,normalized growth,"locus YGR252W, strain gcn5, stronger effect = lower value",0.834 (inactive)
same,normalized growth,"locus YHR013C, strain ard1, stronger effect = lower value",0.793 (active)
same,normalized growth,"locus YHR027C, strain rpn1, stronger effect = lower value",0.903 (active)
same,normalized growth,"locus YHR030C, strain SLT2, stronger effect = lower value",0.901 (active) and 0.983 (inactive)
same,normalized growth,"locus YHR079C, strain IRE1 (second series), stronger effect = lower value",0.876 (active)
same,normalized growth,"locus YHR079C, strain IRE1, stronger effect = lower value",1.03 (inactive)
same,normalized growth,"locus YHR094C, strain hxt1, stronger effect = lower value",0.869 (active)
same,normalized growth,"locus YHR129C, strain ARP1, stronger effect = lower value",0.91 (active)
same,normalized growth,"locus YHR142W, strain chs7, stronger effect = lower value",0.737 (active)
same,normalized growth,"locus YHR200W, strain rpn10, stronger effect = lower value",0.882 (active)
same,normalized growth,"locus YIL066C, strain RNR3, stronger effect = lower value",0.881 (inactive)
same,normalized growth,"locus YIL073C, strain SPO22, stronger effect = lower value",0.735 (inactive)
same,normalized growth,"locus YIL125W, strain kgd1, stronger effect = lower value",0.981 (inactive)
same,normalized growth,"locus YIR030C, strain dcg1, stronger effect = lower value",0.868 (active)
same,normalized growth,"locus YJL092W, strain hpr5, stronger effect = lower value",0.872 (active)
same,normalized growth,"locus YJL095W, strain BCK1 (second series), stronger effect = lower value",0.822 (active)
same,normalized growth,"locus YJL095W, strain BCK1, stronger effect = lower value",0.664 (active) and 0.986 (inactive)
same,normalized growth,"locus YJL115W, strain asf1, stronger effect = lower value",0.934 (inactive)
same,normalized growth,"locus YJL129C, strain trk1, stronger effect = lower value",0.644 (active)
same,normalized growth,"locus YJL134W, strain LCB3, stronger effect = lower value",0.906 (active)
same,normalized growth,"locus YJL154C, strain vps35, stronger effect = lower value",0.891 (active)
same,normalized growth,"locus YJL164C, strain tpk1, stronger effect = lower value",0.866 (active)
same,normalized growth,"locus YJL166W, strain qcr8, stronger effect = lower value",0.864 (active)
same,normalized growth,"locus YJL168C, strain set2, stronger effect = lower value",0.892 (active)
same,normalized growth,"locus YJL187C, strain SWE1 (second series), stronger effect = lower value",0.897 (inactive)
same,normalized growth,"locus YJL187C, strain SWE1, stronger effect = lower value",0.891 (active)
same,normalized growth,"locus YJR043C, strain POL32, stronger effect = lower value",0.956 (inactive)
